Here are results for 37 compounds from PubChem BioAssay (NCI).

Molecules are shown by their SMILES. This is part of a sample that, as a whole, favours compounds with a hit. Of some 83,000 tested, about 20% had one in any assay.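 Cells were grown in 96-well plates and exposed to the test compound at a single concentration for 48 hours; results are reported as percent growth, with values below 10 considered active.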 Activity calls are given as the source filed them.

This assay has as its system KM12 colon. The assay is described as follows: NCI-60 one-dose screen, 48 h (100 = growth as untreated, 0 = no growth, -100 = all killed). The note with it: 10 µM.
As to `O=C(/C=C/Nc1ccc(F)cc1F)c1ccc2c(c1)Nc1ccccc1S2`, the growth is 51.6% (inactive).
In the case of `C=C1CC[C@H](C(=C)C)[C@H]2C=C(C)C(=O)C3=C(C(=O)[C@@](C)(O)C3)[C@H]12` it was -73.9% (active); in that of `CN(CCO)c1oc(-c2ccccc2)nc1[P+](c1ccccc1)(c1ccccc1)c1ccccc1`, -39.4% (active); in that of `O=C(CNc1nc(-c2ccccc2)cs1)Nc1ccc([N+](=O)[O-])cc1Cl`, 29.1% (inactive).
In the case of `COc1ccc(CCN2C(=O)/C(=C/c3csc(C#N)n3)SC2=S)cc1OC` it was 35% (inactive).
In the case of `Cc1ccc([N+](=O)[O-])c(C(=O)Nc2ccc(-c3ccc4c(c3)NC(=O)/C4=C\c3ccc[nH]3)cc2)c1` it was -10.9% (active); in that of `COc1ccc(-c2nc(S(=O)(=O)c3ccccc3)c(S(C)(=O)=O)o2)cc1`, 66% (inactive); in that of `Cc1ccc(-c2ccc(SCC(=O)Nc3ccc(Cl)c(C(F)(F)F)c3)nn2)cc1`, 24.7% (inactive).
For `Cc1ccn2c(C(=O)c3ccc(Br)cc3)cc(-c3cc(-c4ccc(N(C)C)cc4)c(C#N)c(N)n3)c2c1`, the growth was 62.4% (inactive).
In the case of `O=c1[nH]c2ccccc2cc1CSc1ccc(Nc2nccc(-c3ccc(Cl)cc3)n2)cc1` it was 23% (inactive).
For the compound `CC1(C)CC[C@]2(C(=O)Nc3ccccc3)CC[C@]3(C)C(=CC[C@@H]4[C@@]5(C)CC[C@H](N)C(C)(C)[C@@H]5CC[C@]43C)[C@H]2C1`, the growth was 36.1% (inactive).
As to `Cc1ccc(NC(=O)NCn2c(=O)[nH]c3ccccc3c2=O)cc1`, the growth was 98.9% (inactive).
As to `COc1cc(/C=C/C(=O)c2cc(OC)c(OC)c(OC)c2)ccc1Oc1nc(Nc2ccc(F)cc2)nc(N(C)C)n1`, the growth is -41.1% (active).
The value for `Cn1cc(/C=N/Nc2ccnc3cc(Cl)ccc23)c2ccccc21` was -94.3% (active).
In the case of `N#Cc1ccc(-c2nn(-c3ccc(C(=O)O)cc3)cc2CNc2cc(Cl)cc(C(F)(F)F)c2)cc1` it was 4.92% (active); in that of `O=C1NC(=NC23CC4CC(CC(C4)C2)C3)N/C1=C\c1ccc2ncccc2n1`, -0.698% (active).
As to `COc1ccc(/C=C/C(=O)c2ccc(NC(=O)CN3C(=O)NC(C)(c4ccccc4)C3=O)cc2)cc1` (configuration not stated), the growth is 49.3% (inactive).
In the case of `O=C(c1ccc(Cl)cc1)C1[C@H](c2ccccc2Br)[C@@H](c2ccccc2)NC12C(=O)Nc1ccc(Cl)cc12` (some centres not stated) it was 8.12% (active).
The value for `O=C1CCC(N2Cc3cc(NC(=O)COc4ccccc4)ccc3C2=O)C(=O)N1` (configuration not stated) was 74.5% (inactive).
In the case of `CC1(c2ccccc2)NC(=O)N(CC(=O)Nc2ccc(C(=O)/C=C/c3ccc(Cl)cc3)cc2)C1=O` (configuration not stated) it was -81.4% (active); in that of `C#CCNC(=O)CCC(=O)OC[C@]12CC[C@@H](C(=C)C)[C@@H]1C1CC[C@@H]3[C@@]4(C)CCCNC(C)(C)[C@@H]4CC[C@@]3(C)[C@]1(C)CC2` (some centres not stated), 6.5% (active); in that of `CCCn1c(=O)c2[nH]c(-c3ccc(OCc4nc5ccc(F)cc5[nH]4)cc3)nc2n(CCC)c1=O`, 55.7% (inactive).
Consider `COC[C@@H](CC(C)C)N=C1NC(=O)/C(=C/c2ccc3ncsc3c2)N1`, for which the growth was 21% (inactive).
In the case of `COc1ccc(C=CC(=O)c2ccc(-n3c(C)nc4c(cnn4-c4ccccc4)c3=O)cc2)cc1`, the growth is 31.6% (inactive).
On to `O=C(c1ccc(Cl)cc1)C1[C@H](c2ccccc2Br)[C@@H](c2ccccc2)NC12C(=O)Nc1ccc(Br)cc12` (some centres not stated), for which the growth was 11.8% (inactive).
In the case of `O=C(Nc1cccc(C(F)(F)F)c1)c1cncc(C#Cc2cnc3ccc(N4CCOCC4)nn23)c1` it was -24.1% (active); in that of `N#Cc1c(-c2ccc(F)cc2)nc(SCc2ccc([N+](=O)[O-])cc2)nc1N1CCOCC1`, 84.9% (inactive); in that of `NS(=O)(=O)c1ccc(NC(=O)CSc2ccc(-c3ccc(Cl)cc3)nn2)c(Br)c1`, 64.6% (inactive).
In the case of `CC(=O)NCC1=C(C)C=C2C(=O)[C@](C)(O)C3(CC3)C(C)=C21` it was -5.71% (active); in that of `CC(=O)Nc1nc(-c2ccc(N3CCN(C)CC3)c(NS(=O)(=O)c3cccc4c(N(C)C)cccc34)c2)cs1`, 59.8% (inactive).
In the case of `O=C(CSc1nnc(-c2ccc3nc(-c4ccc(Cl)cc4)[nH]c3c2)o1)Nc1ccc(Br)cc1` it was 15.6% (inactive); in that of `COc1cc2c3c(n(CCCNCCO)c(=O)c2cc1OC)-c1nc2c(cc1C3=O)OCO2`, 40.4% (inactive).
For `Cc1ccc(NCC(=O)Nn2c(COc3ccccc3)nc3ccccc3c2=O)cc1`, the growth is 100% (inactive).
For `O=C(c1ccccc1)n1ccc(-c2cc3cc(Br)ccc3oc2=O)n1`, the growth is 27.9% (inactive).
The value for `Cc1ccc(CSc2nc(Cl)c(C#N)c(-c3ccc(F)cc3)n2)cc1` was 72.2% (inactive).
The value for `COc1cc(/C=C/C(=O)c2ccc(F)cc2)ccc1Oc1nc(Nc2ccc(F)cc2)nc(N(C)C)n1` was 61% (inactive).
In the case of `COc1cc2oc(-c3cccc(C(=O)Nc4ccc(Cl)cc4)c3)cc(=O)c2c(OCCNC(=O)CNC(=O)OC(C)(C)C)c1OC` it was 48.6% (inactive).
